Screening results from PubChem BioAssay.
Only some compounds are listed: those with a hit (about 1.2% of all), similar ones and a draw of the others.
hERG WT inh: KCNH2 (human, wildtype) channel inhibition; Q12809; U2OS, BacMam KCNH2, thallium flux FluxOr; active compounds read low; activity change, % at 1.84 µM; 340,000 tested, 0.37% active; AID 720551;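 active means maximum activity change below -70%; inconclusive means maximum activity change between -70% and -50%; inactive means maximum activity change above -50%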
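U2OS cells were transduced with wild-type KCNH2 virus (2.03 x 10^8 / mL) for 4 h at room temperature, then cultured overnight at 37 C. Thallium flux was read with FluxOr dye. Rate constants were normalized to DMSO controls.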
Luc counter: counter-screen: inhibitors of Kinase-Glo firefly luciferase; Q27757; Kinase-Glo luciferase, ATP luminescence, 8 min; Potency, µM (top dose mostly 38.3 µM), inactives show top-dose activity change, negative = inhibition, usual class: inhibitors; 200,000 tested, 0.28% active; AID 1379; active means well fitted inhibition curve with a large enough effect; inconclusive means small, poorly fitted or top-dose-only effect; further: potency means the concentration at half of the fitted maximal effect; nearly all actives have a fitted effect of over 60% in size
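Kinase-Glo luciferase light output from ATP and luciferin was measured with 10 uM ATP, within the enzyme's linear range. Buffer: 50 mM imidazole pH 7.2, 50 mM KCl, 7 mM MgCl2, 0.01% Tween 20, 0.05% BSA; luminescence read after 8 min at ambient temperature.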
KCNH2 3.1 inh: KCNH2 3.1 (human) potassium channel inhibition; U2OS KCNH2 3.1, thallium flux FluxOr; active compounds read low; activity change, % (tested at about 1.8 µM); 340,000 tested, 0.95% active; AID 720553;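 active means maximum activity change below -70%; inconclusive means maximum activity change from -70% to -50%; inactive means maximum activity change above -50%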;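 further: thallium influx rate constant from kinetic fluorescence after stimulation buffer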
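Thallium flux read-out: FluxOr dye with Red40 quencher in HBSS/HEPES, 45 min at RT. Rate constants from kinetic reads were normalized to positive and negative DMSO controls. Cells: U2OS virally expressing the 3.1 isoform.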
An asterisk follows results filed as active; u = inconclusive; x = not tested or not shown; [ ] = dose if it differs, or a comment. On the % scale 0 is the no-effect control and ±100 the full control effect.

SMILES	hERG WT inh	Luc counter	KCNH2 3.1 inh
O=[N+]([O-])c1ccccc1CN1CCN(Cc2ccc3ccccc3c2)CC1	4	x	-80*
C=CCNC(=O)c1ccc(N(Cc2ccc(Cl)cc2)S(C)(=O)=O)cc1	0	x	-3
COc1ccc2c(c1)C(=O)N1[C@H]3c4cc(Cl)ccc4OC[C@@H]3[C@H](c3ccccc3)[C@]1(C)C(=O)N2	-32	x	-85*
COc1ccc(C(=O)N/N=C/c2ccc(SC)cc2)cc1	0	3%	0
CCOC(=O)C1CCN(C(=O)COC(=O)CNS(=O)(=O)c2ccc(SC)c([N+](=O)[O-])c2)CC1	5	x	-2
Cc1ccc(-c2noc(C3CCCN(C(=O)c4ccc(C(C)(C)C)cc4)C3)n2)o1 (configuration not stated)	-2	x	-16
Nc1nonc1N/N=C\c1ccccc1	-1	x	-2
O=C(NCCCN1CCOCC1)NC12CC3CC(CC(C3)C1)C2	0	-2%	-17
O=C(COC(=O)C1CC2CCCC(C1)C2=O)Nc1ccc(F)c(Cl)c1 (configuration not stated)	-12	x	-16
O=C(N/N=C/c1cccnc1)c1[nH]ncc1Br	-5	u	13
COc1ccc(OC)c(C(=O)NC(CC(N)=O)c2ccc(NC(C)C)c([N+](=O)[O-])c2)c1 (configuration not stated)	6	x	24
Clc1ccc(Cl)c(OCCCCNCc2ccccc2)c1	1	-2%	-93*
O=C(Nc1cccc(NC(=O)c2cccnc2)c1)c1cccnc1	2	-2%	-6
CC(C)C[C@H]1CN=C(Nc2ccccc2)N1CCCC1CCCC1	-92*	x	11
COc1ccc([C@H]2C[C@H](O)[C@@H](n3cc(-c4ccc(F)cc4)nn3)CN2C(=O)c2cccs2)cc1	17	x	-20
COc1ccc(NC(=O)CC2C(=O)N(c3ccc(OC)cc3)C(=O)N2C(C)C)cc1 (configuration not stated)	-30	3%	-82*
Cc1ccc(NC(=O)C(C)N2CCc3ccccc3C2)cc1 (configuration not stated)	-4	x	-115*
Cc1ccc([N+](=O)[O-])c(OCCN2CCC(Cc3ccccc3)CC2)c1	-4	3%	-93*
CCCC(=O)Nc1ccc(-c2ccc(NC(=O)CCC)cc2)cc1	-12	0%	5
Cc1c(-c2ccccc2)nc2ccccc2c1C(=O)Oc1ccc([N+](=O)[O-])cc1	-87*	-1%	-77*
CCOC(=O)C1(CCCc2ccccc2)CCN(Cc2cn(CC)nc2C)CC1	-17	6%	-93*
Cc1ccc(OCC(=O)Nc2sc3c(c2C#N)CC(C)(C)NC3(C)C)cc1	12	-2%	-4
CCCNC(=O)c1ccc(N2CCC3(CC2)CC(c2ccccc2)=NO3)c(NC(=O)c2ccco2)c1	u	x	-47
CSc1ccc(/C=N/NC(=O)CN2CCN(Cc3ccccc3)CC2)cc1	-1	x	-73*
Nc1[nH]ncc1-c1ccc(Cl)cc1	-4	-1%	12
SMILES	hERG WT inh	Luc counter	KCNH2 3.1 inh
COc1cccc(CS(=O)(=O)c2nnnn2-c2ccccc2)c1	x	0%	x
COC(=O)N/N=C\c1ccc(OC(=O)c2ccco2)cc1	1	u	7
CCCCNC(=O)c1c(O)c2cccc3c2n(c1=O)CCC3	-1	-4%	-4
CCOc1ccc(NC(=O)C2CSC(c3ccncc3)=N2)cc1 (configuration not stated)	-120*	-2%	-173*
Cc1cccc(NCc2nc3ccccc3n2Cc2ccccc2)c1	16	-5%	-15
Cc1ccc(CNC(=O)c2ccc(N3CCC4(CC3)CC(c3ccccc3)=NO4)c(NC(=O)c3ccccc3)c2)cc1	-6	x	0
CSc1ccc(NC(=O)NCCN2CCc3ccccc3C2)cc1	14	-1%	-20
Cc1cc(OCC(O)CN2CCc3ccccc3C2)ccc1Cl (configuration not stated)	10	x	-80*
O=C(CN1C(=O)COc2ccc(S(=O)(=O)N3CCCC3)cc21)NC1CCCCCCC1	x	-1%	x
Cc1c(/C=C/C(=O)c2ccccc2)cnn1C	-8	u	12
c1ccc(-c2ccc(-c3ccncn3)cc2)cc1	-2	x	0
Cc1ccc(NC(=O)CN(C)C(=O)c2cc(-c3ccccc3)nn2-c2ccccc2)cc1	2	x	-16
CCOC(=O)C1(CCOc2ccccc2)CCN(Cc2cccs2)CC1	u	2%	-86*
COc1ncnc2c1ncn2CCCNCc1ccco1	0	x	20
Cc1nc2ccc(Cl)cc2nc(C)/c1=N\O	-9	2%	-92*
CCS(=O)c1ccccc1C(=O)OCC(=O)Nc1ccc2ccccc2c1 (configuration not stated)	4	x	5
COc1ccc(/C=N/NC(=O)c2ccc(F)cc2)cc1CN1CCc2cc(OC)c(OC)cc2C1C (configuration not stated)	-91*	-2%	-88*
CC1(C)Cc2c(sc(NC(=O)C(=O)N3CCCC3)c2C(N)=O)CO1	8	x	-11
CC(=O)Nc1ccc(S(=O)(=O)N2CCN(c3nc(NC4CCCC4)c4ccccc4n3)CC2)cc1	-90*	0%	-86*
O=C(CC(CC(=O)c1ccccc1)c1ccccn1)c1ccccc1	5	x	-14
COc1ccc(C(=O)NCCCC2CCCC2)cc1OC1CCN(C(C)C)CC1	45	x	-94*
CCCCNC(=O)COn1nnc2ccc(S(=O)(=O)N3CCOCC3)cc21	6	x	-3
O=S(=O)(c1ccccc1)N1CCN(Cc2c(O)ccc3ccccc23)CC1	2	x	-16
CC1CC(C)CN(Cc2nc(N)nc(Nc3ccc4ccccc4c3)n2)C1 (configuration not stated)	-5	-2%	-113*
CCC(C)NC(=O)C1CCN(S(=O)(=O)c2cccc3nonc23)CC1 (configuration not stated)	0	x	u
SMILES	hERG WT inh	Luc counter	KCNH2 3.1 inh
COC(=O)C(C(C)=O)C(NC(=O)OC(C)(C)C)c1ccccc1 (configuration not stated)	x	0%	x
O=C(CNC(=O)/C(=C\c1ccc(Br)cc1)NC(=O)c1ccccc1)OCc1ccccc1	-11	2%	-43
Cc1cc(CN2C(=O)c3ccccc3C2=O)cc(N2CCOCC2)c1	-294*	4%	5
CC(C)(C)NC1=NCCNC(c2ccccc2)=C1	-88*	x	-2
CCCCCCC(=O)Nc1c2c(nc3ccccc13)N(C)CC2	-101*	-2%	-95*
COc1ccccc1NC(=O)c1ccc2c(c1)N(CC#N)C(=O)C(C)(C)O2	-9	x	7
O=C(Nc1ccccc1)Nc1ccc(Cl)nc1Cl	-12	x	-12
